From PubChem BioAssay
Activity calls are given as the source filed them. Unless noted, how the calls were made is not given here.

Key:
[1] = kinase inhibitors against Plasmodium liver-stage infection, cell-based, known kinase inhibitor set, luminescence, hepatoma host viability (AID 624392); details: Plasmodium liver stage in hepatoma cells, luciferase luminescence, concentration not given here; liver cell % of control: measured here: host liver cell viability; parasite % of control: stronger effect = lower value;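 further: infected cells incubated roughly two days before readout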
[2] = modulators of glucocorticoid suppression of NF-kB, cell-based, luciferase, IL-1B stimulus, dexamethasone (AID 624486); details: NF-kB luciferase reporter, IL-1B + dexamethasone, luminescence; percent of negative control (+Dex): actives lie on both sides, concentration not given here; z-score: measured here: IL-1B alone, no Dex;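 on percent of negative control (+Dex): 100% = mean signal of vehicle control wells on the plate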
[3] = biological target: Cellular tumor antigen p53 (Homo sapiens) (UniProt P04637); assay: kinase inhibitors altering GFP-p53 stability in HPV16-positive cells, imaging, known kinase inhibitor set, EGFP/DsRed ratio (AID 1053116); details: stronger effect = higher value; EGFP object count: measured here: GFP-p53 positive objects count;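 further: cells exposed to compounds for 24 h at 37 °C before reading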
Sequence of Cellular tumor antigen p53 (Homo sapiens) (P04637 whole entry, looked up): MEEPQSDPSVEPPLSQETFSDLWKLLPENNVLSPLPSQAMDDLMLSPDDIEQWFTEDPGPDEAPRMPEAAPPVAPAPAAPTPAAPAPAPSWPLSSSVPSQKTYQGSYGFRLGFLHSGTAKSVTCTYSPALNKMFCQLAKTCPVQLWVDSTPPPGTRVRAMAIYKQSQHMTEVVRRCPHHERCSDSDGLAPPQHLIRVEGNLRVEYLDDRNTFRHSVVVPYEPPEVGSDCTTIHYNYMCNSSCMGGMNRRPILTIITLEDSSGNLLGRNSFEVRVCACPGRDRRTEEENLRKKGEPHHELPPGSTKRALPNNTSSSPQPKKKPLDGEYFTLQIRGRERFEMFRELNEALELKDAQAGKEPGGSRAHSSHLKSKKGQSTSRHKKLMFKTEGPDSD

[4] = IRF3 reporter activation in THP-1 macrophages, cell-based, PMA-stimulated THP-1, luminescence (AID 1053176); details: PMA-differentiated THP-1, IRF3 reporter luminescence; stronger effect = higher value
[5] = kinase inhibitors altering Pseudomonas killing of worms, whole organism (AID 651566);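 further: tested at 14 µM; sign flipped so higher z means a lower ratio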; details: C. elegans killed by P. aeruginosa, survival ratio
[6] = activators of macrophage pro-inflammatory response, cell-based, murine, luminescence (AID 652131); details: murine macrophage pro-inflammatory reporter, stronger effect = higher value
[7] = survival rescue of mitochondrial mutant cells in low glucose, primary screen, MELAS cybrids, Rieske KO mouse fibroblasts, CellTiter-Glo (AID 1508586;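 active means mean z-score across replicates of 1.96 or higher in either the MELAS or the Rieske mutant cell line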;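 further: z relative to plate mean and SD of compound and empty wells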)
[8] = MELAS cybrid survival, CellTiter-Glo 48 h, stronger effect = higher value
[9] = Rieske KO mouse fibroblast survival, CellTiter-Glo 72 h

SMILES | liver cell % of control [1] [%] | parasite % of control [1] | percent of negative control (+Dex) [2] | z-score [2] | EGFP object count [3] | EGFP/DsRed ratio [3] | fraction signal [4] | z-score [5] | z-score [6] | z-score [7, 8] | z-score [7, 9]
Nc1c(C(=O)c2cccc(OCC(O)CO)c2)cnn1-c1ccc(F)cc1 (stereo not drawn) | 125 | 58.2% (inactive) | 110% (inactive) | 1.27 | 1.5 | 0.00398 (inactive) | -0.0115 (inactive) |  |  |  | 
CON=C1NC(=O)C(=Cc2ccc3ncccc3c2)S1 | 89.4 | 71.6% (inactive) | 113% (inactive) | 2.23 | 3.5 | 0.0939 (inactive) | -0.005 (inactive) |  |  |  | 
NC(=O)c1ccc2c(-c3ccnc(NCCCO)n3)c(-c3ccc(F)cc3)nn2c1 | 85.3 | 58.4% (inactive) | 106% (inactive) | 0.705 | 4 | 0.0827 (inactive) | 0.003 (inactive) | -0.18 (inactive) | 0.119 (inactive) | -0.11 (inactive) | -0.24
COc1cc2c(cc1Nc1nc(Nc3ccsc3C(N)=O)c3cc[nH]c3n1)N(C(=O)CN(C)C)CCC2 | 54.7 | 369% (inactive) | 95.5% (inactive) | -0.185 | 1.5 | 0.0536 (inactive) | -0.007 (inactive) | -0.225 (inactive) | 2.59 (inactive) | 2.79 (active) | 10.1
O=C1NC(=NCc2cccs2)SC1Cc1ccc2ncccc2c1 (stereo not drawn) | 108 | 12.8% (inactive) | 96% (inactive) | -0.14 | 2.5 | 0.109 (inactive) | 0.0035 (inactive) |  |  |  | 
O=c1c(Oc2ccc(F)cc2F)cc2cnc(NC3CCOCC3)nc2n1CCCO | 122 | 71.8% (inactive) | 92% (inactive) | -0.815 | 2.5 | 0.0231 (inactive) | 0.0075 (inactive) |  |  |  | 
CON=C(c1ccccc1)c1cnn(-c2ccccc2)c1N | 121 | 79.3% (inactive) | 98.5% (inactive) | 0.245 | 3.5 | 0.128 (inactive) | 0.0055 (inactive) |  |  |  | 
Cc1ccccc1-n1ncc(C(=O)c2ccccc2)c1N | 104 | 52.3% (inactive) | 120% (inactive) | 1.31 | 5 | 0.225 (inactive) | -0.0005 (inactive) |  |  |  | 
O=[N+]([O-])c1ccc2c(c1)C(c1ccccc1Cl)=Nc1cn[nH]c1N2 | 101 | 21.4% (inactive) | 109% (inactive) | -0.52 | 12 | 0.495 (inactive) | -0.005 (inactive) |  |  |  | 
O=C1NC(=NCCc2ccc(Cl)cc2)SC1=Cc1ccc2ncccc2c1 | 108 | 53.8% (inactive) | 95% (inactive) | 0.425 | 6.5 | 0.259 (inactive) | -0.0075 (inactive) |  |  |  | 
Cn1cc(C2=C(c3cccc([N+](=O)[O-])c3)C(=O)NC2=O)c2ccccc21 | 86.9 | 3.57% (inactive) | 106% (inactive) | -2.63 | 14 | 0.255 (inactive) | 0.0015 (inactive) |  |  |  | 
Cn1cc(C2=C(c3c4n(c5ccccc35)CCCCC4)C(=O)NC2=O)c2ccccc21 | 80.1 | 66.1% (inactive) | 100% (inactive) | -0.31 | 7 | 0.223 (inactive) | -0.005 (inactive) |  |  |  | 
CCCCCNC(=O)C1CCCN2C(=O)CCC(NC(=O)C(Cc3ccc(OP(=O)(O)O)cc3)NC(C)=O)C(=O)N12 (stereo not drawn) | 106 | 50.1% (inactive) | 99% (inactive) | 0.695 | 3.5 | 0.227 (inactive) | -0.007 (inactive) |  |  |  | 
O=C1NC(=NCCCc2ccccc2)SC1=Cc1ccc2ncccc2c1 | 104 | 43% (inactive) | 83% (inactive) | -0.69 | 5 | 0.104 (inactive) | -0.011 (inactive) |  |  |  | 
CS(=O)(=O)CCc1cccc(C(=O)c2cnn(-c3ccc(F)cc3)c2N)c1 | 95.7 | 45.3% (inactive) | 102% (inactive) | 1.1 | 1.5 | 0.152 (inactive) | -0.0075 (inactive) |  |  |  | 
O=C1Nc2ccc(F)cc2C1=Cc1ccc[nH]1 | 55.9 | 14% (inactive) | 136% (active) | 4.44 | 23 | 0.607 (inactive) | -0.014 (inactive) |  |  |  | 
O=C1NC(=NCc2ccccc2)SC1=Cc1ccc2ncccc2c1 | 99.5 | 34.9% (inactive) | 92.5% (inactive) | -0.26 | 7 | 0.173 (inactive) | -0.003 (inactive) |  |  |  | 

SMILES | liver cell % of control [1] [%] | parasite % of control [1] | percent of negative control (+Dex) [2] | z-score [2] | EGFP object count [3] | EGFP/DsRed ratio [3] | fraction signal [4] | z-score [5] | z-score [6] | z-score [7, 8] | z-score [7, 9]
O=C1NC(=NCCc2cccs2)SC1=Cc1ccc2ncccc2c1 | 118 | 40.6% (inactive) | 96% (inactive) | -0.36 | 4.5 | 0.079 (inactive) | -0.003 (inactive) |  |  |  | 
Nc1c(C(=O)c2ccc(CCCN3CCOCC3)cc2)cnn1-c1ccc(F)cc1 | 119 | 61% (inactive) | 106% (inactive) | 0.435 | 2 | 0.0463 (inactive) | 0.001 (inactive) |  |  |  | 
Cn1cc(C2=C(n3ccc4ccccc43)C(=O)NC2=O)c2ccccc21 | 130 | 37.7% (inactive) | 95.5% (inactive) | 0.125 | 4 | 0.178 (inactive) | -0.0025 (inactive) |  |  |  | 
COc1cccc(C2=C(c3cn(C)c4cc(F)ccc34)C(=O)NC2=O)c1 | 128 | 31.5% (inactive) | 114% (inactive) | 0.535 | 7 | 0.327 (inactive) | 0.0095 (inactive) |  |  |  | 
NS(=O)(=O)c1ccc(-c2ccc3c(NC(=O)C4CC4)n[nH]c3c2)cc1 | 109 | 143% (inactive) | 98.5% (inactive) | 0.755 | 4.5 | 0.0343 (inactive) | -0.0105 (inactive) | -0.155 (inactive) | 0.098 (inactive) | -0.641 (inactive) | -0.353
CC(C)(O)Cn1c(=O)c(Oc2ccc(F)cc2F)cc2cnc(NC3CCOCC3)nc21 | 105 | 58.9% (inactive) | 86% (inactive) | -0.37 | 4 | 0.0773 (inactive) | -0.0135 (inactive) |  |  |  | 
O=C1NC(=O)C(c2c[nH]c3ccccc23)C1c1c[nH]c2ccccc12 (stereo not drawn) | 102 | 41.2% (inactive) | 100% (inactive) | 0.125 | 2.5 | 0.0298 (inactive) | -0.0005 (inactive) |  |  |  | 
Nc1c(C(=O)c2cccc(CCC3(O)CCCC3)c2)cnn1-c1ccc(F)cc1 | 112 | 81% (inactive) | 105% (inactive) | -0.24 | 2.5 | 0.0989 (inactive) | -0.0005 (inactive) |  |  |  | 
Cc1[nH]nc2c1N=C(c1ccccc1F)c1cc(C(N)=O)ccc1N2 | 91.5 | 76.9% (inactive) | 110% (inactive) | 0.59 | 54.5 | 0.555 (active) | -0.005 (inactive) |  |  |  | 
CNCCCn1cc(C2=C(c3cn(C)c4ccccc34)C(=O)NC2=O)c2ccccc21 | 82 | 60.5% (inactive) | 102% (inactive) | 0.035 | 2.5 | 0.00316 (inactive) | -0.0095 (inactive) |  |  |  | 
NC1=NC(=O)C(=Cc2ccc3ncccc3c2)S1 | 101 | 50.6% (inactive) | 100% (inactive) | 0.495 | 4 | 0.204 (inactive) | -0.007 (inactive) |  |  |  | 
Cn1cc(C2=C(c3cccc(OCC(O)CO)c3)C(=O)NC2=O)c2cc(F)ccc21 (stereo not drawn) | 125 | 31.6% (inactive) | 97% (inactive) | 0.67 | 8 | 0.21 (inactive) | -0.0075 (inactive) |  |  |  | 
Cn1cc(C2=C(c3ccc(N)cc3)C(=O)NC2=O)c2ccccc21 | 135 | 32.1% (inactive) | 100% (inactive) | -0.99 | 28.5 | 0.493 (inactive) | -0.005 (inactive) |  |  |  | 
Nc1c(C(=O)c2ccccc2)cnn1-c1ccc(F)cc1 | 97.1 | 76.7% (inactive) | 152% (active) | 5.57 | 5 | 0.17 (inactive) | -0.0025 (inactive) |  |  |  | 
Nc1c(C(=O)c2cccc(-c3ccc[n+]([O-])c3)c2)cnn1-c1ccc(F)cc1F | 105 | 45.9% (inactive) | 101% (inactive) | 0.065 | 3.5 | 0.063 (inactive) | -0.0155 (inactive) |  |  |  | 
Nc1c(C(=O)c2cccc(CCS(N)(=O)=O)c2)cnn1-c1ccc(F)cc1 | 92.4 | 53.8% (inactive) | 105% (inactive) | 0.275 | 2 | 0.0563 (inactive) | 0.0055 (inactive) |  |  |  | 
